NOD2-RIPK2 inh: inhibitors of human NOD2-RIPK2 interaction; CHO BLA complementation NOD2-RIPK2, CCF4 ratio; inhibition, % at 4.98 µM; 360,000 compounds, 0.38% hits; in the data active = inhibition above about 21%
Target sequence (O43353 whole entry, looked up): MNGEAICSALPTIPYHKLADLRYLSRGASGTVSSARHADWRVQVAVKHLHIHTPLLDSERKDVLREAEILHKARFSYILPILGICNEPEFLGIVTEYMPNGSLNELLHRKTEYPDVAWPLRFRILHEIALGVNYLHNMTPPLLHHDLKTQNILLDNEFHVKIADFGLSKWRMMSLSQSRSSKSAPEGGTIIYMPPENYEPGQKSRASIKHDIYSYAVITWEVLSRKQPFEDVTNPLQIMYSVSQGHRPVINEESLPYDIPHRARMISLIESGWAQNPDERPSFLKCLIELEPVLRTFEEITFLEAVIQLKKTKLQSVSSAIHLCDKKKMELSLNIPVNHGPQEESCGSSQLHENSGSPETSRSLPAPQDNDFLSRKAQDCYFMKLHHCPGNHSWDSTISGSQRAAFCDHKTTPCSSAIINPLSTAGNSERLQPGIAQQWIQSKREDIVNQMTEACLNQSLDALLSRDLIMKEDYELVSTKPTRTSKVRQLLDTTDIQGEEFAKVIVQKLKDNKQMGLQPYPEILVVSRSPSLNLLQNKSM
TLR4-MyD88 BLA: TLR4-MyD88 interaction inhibition in cells. O00206+Q99836. HeLa CL3-4 TLR4/MyD88 BLA complementation, FRET ratio. inhibition, % at 8.4 µM. 200,000 compounds, 0.18% hits. AID 861; in the data active = inhibition above about 25%
ANO1 activ: mouse TMEM16A channel activation, primary screen | HEK293 TMEM16A/YFP-H148Q/I152L, iodide quench fluorescence; stronger effect = lower value | 340,000 compounds, 0.3% hits | AID 623877 | Q8BHY3 | B-score at 10 µM;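 active = fluorescence-ratio B-score plate-corrected deviation score at least 3 library SD below zero, with starting fluorescence score within 5 deviations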;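 also: channel opened by trigger with iodide after compound preincubation; score built on the fluorescence ratio of max minus min over baseline; more negative score means more quench and so TMEM16A activation or potentiation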
GRK2 aptamer HTS: blocks RNA aptamer binding to human GRK2. 330,000 compounds, 0.59% hits. P25098. inhibition of aptamer binding, % at 10 µM. bead flow cytometry, FAM-aptamer displacement from GRK2;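 active = inhibition of aptamer binding above 40%, roughly 3 SD of noise, on plates passing a quality check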;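 also: median bead fluorescence of bound FAM aptamer so fluorescent compounds give negative values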
TLR9-MyD88 inh: inhibitors of human TLR9-MyD88 binding; 340,000 compounds, 0.21% hits; AID 504734; inhibition, % at 4.98 µM; Q9NR96+Q99836; CHO BLA complementation TLR9-MyD88, CCF4 FRET ratio;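 active = inhibition above the mean over all tested compounds plus 3 SD, cut at about 21% in these data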
ANO1 block: mouse TMEM16A channel inhibition, primary screen. 310,000 compounds, 1.2% hits. Q8BHY3. HEK293 TMEM16A/YFP iodide influx fluorescence, ionomycin. normalized B-score (activity score, 25-100; higher = stronger inhibition) at 10 µM. AID 588511;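 active = ratio plate-corrected score three or more library SD toward inhibition, starting fluorescence score within five deviations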;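 also: score derived from kinetic fluorescence span divided by baseline fluorescence per well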
GRK2 CP1: confirmation of human GRK2 inhibitors displacing RNA aptamer. shares compounds with GRK2 aptamer HTS. bead-bound GRK2, FAM-aptamer displacement, flow cytometry. aptamer displacement, % at 10 µM. 2,000 compounds, 4% hits. AID 504451;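 active = aptamer displacement above 40%, near three times the noise of non-fluorescent compounds, on plates passing quality checks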;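 also: negative values mostly reflect intrinsic compound fluorescence rather than true enhancement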
Aptamer quench: quenches fluorescent RNA aptamer, GRK2 hit artifact | shares compounds with GRK2 aptamer HTS | Fluorescent RNA aptamer beads, quenching, flow cytometry; stronger effect = higher value | fluorescence change (kMESF span), kMESF (concentration not given with the values) | 110 tested, under 10 active | AID 504521;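 active = compounds whose bead fluorescence drops by more than 37 kMESF across the dose range, marking them as dye quenchers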
FAM quench CP1: aptamer fluorescence quenching in GRK2 counter-screen; shares compounds with GRK2 aptamer HTS; Carboxyfluorescein RNA aptamer on beads, flow cytometry quenching; stronger effect = lower value; fluorescence response (% of DMSO), % at 10 µM; 2,000 tested, under 10 active;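 active = compounds that quench the bead-bound fluorescent RNA probe, cutting fluorescence to under half of the solvent control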;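 also: counterscreen run without GRK2 so only probe quenching by compound is measured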
GRK2 confirm 2: human GRK2 inhibition confirmation, cherry pick 2. shares compounds with GRK2 aptamer HTS. bead-bound GRK2, FAM-aptamer displacement, flow cytometry. inhibition of aptamer binding, % at 10 µM. 360 tested, under 10 active. AID 504782;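 active = inhibition of aptamer binding above 40%, about triple the noise seen with nonglowing compounds, on plates passing quality control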;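 also: negative values mostly come from compounds that fluoresce themselves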
Aptamer quench 2: counter-screen for GRK2 aptamer inhibitors: fluorescent aptamer quenchers. shares compounds with GRK2 aptamer HTS. change in fluorescence (kMESF span), kMESF (no concentration beside the values). AID 504819. 25 tested, under 10 active. Streptavidin beads, FAM-RNA aptamer fluorescence quenching, flow cytometry;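 active = compounds quenching the bead-bound labeled aptamer, with fluorescence dropping by more than 37 kMESF over the dose range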
FAM quench CP2: aptamer fluorescence quenching in GRK2 counter-screen; shares compounds with GRK2 aptamer HTS; carboxyfluorescein RNA aptamer beads, flow cytometry quenching; stronger effect = lower value; fluorescence response vs DMSO, % at 10 µM; 360 tested, under 10 active;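 active = response vs DMSO under 50%, meaning signal dropped by over half, treated as fluorescence quencher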;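 also: labelled aptamer on streptavidin beads without GRK2 as a quench counter-screen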
FAM quench DR: counter-screen for GRK2 aptamer binding inhibitors: aptamer fluorescence quenching; shares compounds with GRK2 aptamer HTS; Bead-bound FAM RNA aptamer fluorescence quenching, flow cytometry; stronger effect = lower value; fluorescence ratio to DMSO, % at 11.1 µM; 35 tested, under 10 active; AID 588496;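 active = compounds that dim the fluorescent label, raw bead signal shifting by over 33 units between lowest and highest dose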
Of the large screens only hits and unclear results are named; the others gave an inactive call (follow-up assays come after a bar, where shown). Shown are actives, neighbours in structure and some others; about 2.2% of the full set was active somewhere.

COc1cccc(N=C2CC(C)(C)CC(=O)/C2=C(/O)c2ccccc2)c1	GRK2 aptamer HTS 95.0 | GRK2 CP1 inactive | FAM quench CP1 inactive
CC(=O)Nc1ccc(C(=O)CSc2nnnn2C2CCCC2)cc1	none
CC(C)C[C@H](NC(=O)OC(C)(C)C)C(=O)N1CCC(C(=O)O)CC1	GRK2 aptamer HTS 65.0 | GRK2 CP1 inactive | FAM quench CP1 inactive
COC(=O)c1cccc(NC(=S)Nc2ccccc2Cl)c1	none (no result: TLR4-MyD88 BLA)
O=C(CCS(=O)(=O)c1ccc2c(c1)NC(=O)CS2)NCCc1ccccc1	none (no result: TLR4-MyD88 BLA) | GRK2 confirm 2 inactive | FAM quench CP2 inactive
O=C(NCc1ccccc1)Nc1cccn(Cc2ccccc2)c1=O	GRK2 aptamer HTS 57.0 | GRK2 confirm 2 inactive | FAM quench CP2 inactive
O=C(NCCCN1CCOCC1)C(=O)NCC1OCCN1S(=O)(=O)c1ccc(Cl)cc1 (stereo unspecified)	none (no result: TLR4-MyD88 BLA, ANO1 activ, GRK2 aptamer HTS, ANO1 block)
Cc1cc(S(=O)(=O)Nc2ccc(F)cc2)c(C)s1	none
Cc1ccc(N2C(=O)[C@@H]3C(c4ccc(F)cc4)=NO[C@@H]3C2=O)cc1	none | GRK2 confirm 2 inactive | FAM quench CP2 inactive
CC1(C(=O)NNC(=O)c2cccc([N+](=O)[O-])c2)CC1(Br)Br (stereo unspecified)	none (no result: TLR4-MyD88 BLA) | GRK2 CP1 inactive | FAM quench CP1 inactive
COc1ccc(Nc2nc3cc(C)ccc3cc2C#N)c(OC)c1	none
COc1cccc(CN(Cc2cccnc2)S(=O)(=O)c2ccc(-n3cnnn3)c(C)c2)c1	none | GRK2 CP1 inactive | FAM quench CP1 inactive
COc1ccc2c(c1)CCc1c(C(=O)NCCCn3ccnc3)noc1-2	GRK2 aptamer HTS 51.0 | GRK2 CP1 inactive | FAM quench CP1 inactive
NS(=O)(=O)c1ccc(CCNC(=O)CCS(=O)(=O)c2ccc(Br)cc2)cc1	GRK2 aptamer HTS 87 (no result: TLR4-MyD88 BLA) | GRK2 confirm 2 74 | Aptamer quench 2 inactive | FAM quench CP2 inactive | FAM quench DR inactive
O=C(O)c1cccc(S(=O)(=O)Nc2ccc3c(c2)CCC3)c1	none (no result: TLR4-MyD88 BLA)
CCOC(=O)CC(NC(=O)c1cc2cc(Br)ccc2oc1=O)c1cccc([N+](=O)[O-])c1 (stereo unspecified)	GRK2 aptamer HTS 78.0 | GRK2 confirm 2 inactive | FAM quench CP2 inactive
CCOc1ccc(CCNC(=O)CCS(=O)(=O)c2ccc(Br)cc2)cc1OCC	none (no result: TLR4-MyD88 BLA) | GRK2 CP1 inactive | Aptamer quench inactive | FAM quench CP1 inactive | FAM quench DR inactive
O=[N+]([O-])c1ccccc1/C=N/Nc1nc(N2CCCC2)nc(N2CCCC2)n1	GRK2 aptamer HTS 59.0 | GRK2 CP1 inactive | FAM quench CP1 inactive
COC(=O)C[C@H]1C=C[C@@H](NC(=O)C2CC2)[C@@H](CO)O1	none (no result: TLR4-MyD88 BLA, ANO1 activ, GRK2 aptamer HTS, TLR9-MyD88 inh, ANO1 block)
Cc1c(NS(=O)(=O)c2cc(C(=O)NC(C)c3ccccc3)ccc2Cl)c(=O)n(-c2ccccc2)n1C (stereo unspecified)	none (no result: TLR4-MyD88 BLA, GRK2 aptamer HTS, ANO1 block)
C=CCn1c(C)nnc1SCC(=O)Nc1ccccc1C(=O)NC1CC1	none (no result: TLR4-MyD88 BLA, GRK2 aptamer HTS, ANO1 block)
O=C(CCS(=O)(=O)c1ccc(Br)cc1)NCCc1ccccc1	GRK2 aptamer HTS 70 (no result: TLR4-MyD88 BLA) | GRK2 CP1 43 | Aptamer quench inactive | FAM quench CP1 inactive | Aptamer quench 2 inactive
CCc1ccc(NC(=S)NC(=O)c2c(-c3ccccc3Cl)noc2C)cc1	none (no result: TLR4-MyD88 BLA)
COc1ccc(-c2c(C)oc3cc(O)cc(O)c3c2=O)cc1OC	GRK2 aptamer HTS 50.0 | GRK2 CP1 inactive | FAM quench CP1 inactive
COc1ccccc1NC(=O)CCS(=O)(=O)c1ccccc1	none | GRK2 confirm 2 inactive | FAM quench CP2 inactive
CCOCCc1nnc(NC(=O)CCS(=O)(=O)c2ccccc2)s1	none (no result: TLR4-MyD88 BLA) | GRK2 CP1 inactive | FAM quench CP1 inactive
O=C(O)[C@H](Cc1ccccc1)NC(=O)N1CCCCCC1	GRK2 aptamer HTS 100.0 (no result: TLR4-MyD88 BLA, ANO1 activ) | GRK2 CP1 inactive | FAM quench CP1 inactive
O=C(c1cc(COc2ccc3ncccc3c2)on1)N1CCC(O)CC1	none
Cc1ccccc1Cn1ccc(NC(=O)c2cnn3c(C(F)(F)F)cc(-c4ccco4)nc23)n1	none | GRK2 CP1 inactive | FAM quench CP1 inactive
CCOC(=O)COc1ccc2nsnc2c1	none
O=C(NC1CCCCC1)N(Cc1ccccc1)Cc1ccco1	none
CC(=O)c1ccc(OCCCC(=O)NC2=NCCS2)cc1	none | GRK2 CP1 inactive | FAM quench CP1 inactive
CC1=CC(=O)C(Sc2ccc(C)cc2)=CC1=O	none (no result: TLR4-MyD88 BLA, ANO1 activ, GRK2 aptamer HTS, ANO1 block)
CCN(CC)CCOC(=O)c1ccc(N/C=C(/C#N)c2nc(-c3cc4ccccc4oc3=O)cs2)cc1	GRK2 aptamer HTS 100.0 (no result: TLR4-MyD88 BLA) | GRK2 CP1 96.7 | FAM quench CP1 38.5
COC(=O)[C@H](Cc1ccccc1)NC(=O)N1CCN(c2ccc(F)cc2)CC1	none (no result: TLR4-MyD88 BLA) | GRK2 CP1 inactive | FAM quench CP1 inactive
COc1ccc(CCNC(=O)c2ccc(N3CCCC3=O)cc2)cc1	none
Cc1cc(S(=O)(=O)c2ccc([N+](=O)[O-])cn2)ccc1Br	none (no result: TLR4-MyD88 BLA)
COc1ccc(CNC(=O)CCS(=O)(=O)c2ccc(Br)cc2)cc1	GRK2 aptamer HTS 89 (no result: TLR4-MyD88 BLA) | GRK2 CP1 inactive | Aptamer quench inactive | FAM quench CP1 inactive | Aptamer quench 2 inactive | FAM quench DR inactive
CC(Cl)C(=O)Nc1ncc(C(F)(F)F)cc1Cl (stereo unspecified)	GRK2 aptamer HTS 52.0 | GRK2 CP1 inactive | FAM quench CP1 inactive
O=C(O)c1c2c(nc3ccccc13)/C(=C/c1ccc(O)cc1)CC2	GRK2 aptamer HTS 67.0 | GRK2 CP1 50.2 | Aptamer quench inactive | FAM quench CP1 inactive

Screening results from PubChem BioAssay.
